The supplement of paper PMC11732987, “Enantioselective OTUD7B fragment discovery through chemoproteomics screening and high-throughput optimisation” (Communications Chemistry, 2025)

Tests used:
Assay in all cases: log2 ratio of Biotin-Ahx-Ub-VS probe labelling (fragment/DMSO); higher = less target engagement (more negative = stronger competition), active = hit call of the paper (q ≤ 0.05, log2 ratio ≤ -1)
Conditions in all cases: compound concentration: 200 uM; treatment time: 3 h
[1] = biological target: USP34 (UniProt Q70CQ2)
Procedure, shortened: (§1)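 HEK293T lysate (495 µg per sample, in Tris/CHAPS/IGEPAL buffer with protease inhibitors) was exposed in triplicate for 3 h to fragment at 200 µM or to vehicle, then to Biotin-Ahx-Ub-VS at 0.5 µM final for 1 h. Labelled DUBs were enriched on NeutrAvidin, digested with LysC and trypsin, and analysed by diaPASEF LC-MS/MS. Spectronaut label-free quantities were normalised to the global median, and values are average log2 ratios of fragment over vehicle from an unpaired t-test. Only proteins with ≥2 unique peptides were used.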

[2] = biological target: T1, USP36 (UniProt Q9P275)
T1 sequence (whole entry): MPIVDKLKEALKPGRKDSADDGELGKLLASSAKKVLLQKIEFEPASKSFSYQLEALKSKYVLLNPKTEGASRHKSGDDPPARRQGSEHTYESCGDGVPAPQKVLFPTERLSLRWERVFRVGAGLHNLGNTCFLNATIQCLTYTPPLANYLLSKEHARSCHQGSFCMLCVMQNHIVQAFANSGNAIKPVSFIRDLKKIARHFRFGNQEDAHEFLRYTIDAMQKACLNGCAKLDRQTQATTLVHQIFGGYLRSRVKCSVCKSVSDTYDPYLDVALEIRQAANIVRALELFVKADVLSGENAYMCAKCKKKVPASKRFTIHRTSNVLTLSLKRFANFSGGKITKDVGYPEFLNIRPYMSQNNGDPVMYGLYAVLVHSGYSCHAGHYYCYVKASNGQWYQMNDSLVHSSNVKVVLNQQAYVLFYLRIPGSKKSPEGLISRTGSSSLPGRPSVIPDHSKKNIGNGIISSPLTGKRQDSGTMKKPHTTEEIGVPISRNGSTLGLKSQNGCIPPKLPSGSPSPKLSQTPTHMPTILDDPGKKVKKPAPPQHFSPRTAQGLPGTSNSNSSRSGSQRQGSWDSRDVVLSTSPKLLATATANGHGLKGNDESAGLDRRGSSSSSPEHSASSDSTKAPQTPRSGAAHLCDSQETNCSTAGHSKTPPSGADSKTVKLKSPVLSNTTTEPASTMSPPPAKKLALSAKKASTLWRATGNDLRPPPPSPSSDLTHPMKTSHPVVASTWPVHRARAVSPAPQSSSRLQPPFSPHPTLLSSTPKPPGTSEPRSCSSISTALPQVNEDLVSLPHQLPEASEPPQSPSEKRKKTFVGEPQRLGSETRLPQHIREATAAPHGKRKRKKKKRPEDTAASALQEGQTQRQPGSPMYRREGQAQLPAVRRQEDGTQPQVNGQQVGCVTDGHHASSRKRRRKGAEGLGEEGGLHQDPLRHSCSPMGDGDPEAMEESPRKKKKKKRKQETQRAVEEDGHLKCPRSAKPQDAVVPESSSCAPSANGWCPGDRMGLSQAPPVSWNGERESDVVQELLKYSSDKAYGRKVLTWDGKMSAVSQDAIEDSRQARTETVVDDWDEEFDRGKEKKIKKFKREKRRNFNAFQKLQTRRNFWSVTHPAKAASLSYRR
Procedure, shortened: as §1

[3] = biological target: T2, USP38 (UniProt Q8NB14)
T2 sequence (whole entry): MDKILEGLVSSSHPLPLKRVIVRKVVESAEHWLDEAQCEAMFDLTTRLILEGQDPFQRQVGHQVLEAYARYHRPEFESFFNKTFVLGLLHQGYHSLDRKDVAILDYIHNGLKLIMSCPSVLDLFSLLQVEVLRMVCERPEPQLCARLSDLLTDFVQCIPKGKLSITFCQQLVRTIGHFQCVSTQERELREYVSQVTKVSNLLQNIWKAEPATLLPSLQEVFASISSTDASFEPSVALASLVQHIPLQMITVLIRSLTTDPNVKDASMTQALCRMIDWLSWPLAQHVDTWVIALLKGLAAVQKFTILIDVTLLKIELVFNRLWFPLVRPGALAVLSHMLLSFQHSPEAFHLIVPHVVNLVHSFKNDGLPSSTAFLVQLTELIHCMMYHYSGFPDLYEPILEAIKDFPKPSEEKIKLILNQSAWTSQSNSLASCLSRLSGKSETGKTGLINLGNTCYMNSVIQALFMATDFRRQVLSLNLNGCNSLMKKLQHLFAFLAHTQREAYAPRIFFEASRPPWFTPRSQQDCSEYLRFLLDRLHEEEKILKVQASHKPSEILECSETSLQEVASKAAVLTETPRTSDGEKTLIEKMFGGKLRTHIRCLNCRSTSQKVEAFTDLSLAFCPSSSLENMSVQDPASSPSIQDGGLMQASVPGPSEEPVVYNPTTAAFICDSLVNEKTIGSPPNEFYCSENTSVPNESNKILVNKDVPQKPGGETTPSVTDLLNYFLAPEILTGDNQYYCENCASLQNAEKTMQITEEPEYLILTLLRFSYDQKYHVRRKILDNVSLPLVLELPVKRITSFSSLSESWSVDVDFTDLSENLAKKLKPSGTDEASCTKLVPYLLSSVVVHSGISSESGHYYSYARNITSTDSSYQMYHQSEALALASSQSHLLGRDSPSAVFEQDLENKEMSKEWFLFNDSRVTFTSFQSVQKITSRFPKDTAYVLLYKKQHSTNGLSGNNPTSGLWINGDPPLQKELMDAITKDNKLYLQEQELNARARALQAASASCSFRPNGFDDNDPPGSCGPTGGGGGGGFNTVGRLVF
Procedure, shortened: as §1

[4] = biological target: T3, USP39 (UniProt Q53GS9)
T3 sequence (whole entry): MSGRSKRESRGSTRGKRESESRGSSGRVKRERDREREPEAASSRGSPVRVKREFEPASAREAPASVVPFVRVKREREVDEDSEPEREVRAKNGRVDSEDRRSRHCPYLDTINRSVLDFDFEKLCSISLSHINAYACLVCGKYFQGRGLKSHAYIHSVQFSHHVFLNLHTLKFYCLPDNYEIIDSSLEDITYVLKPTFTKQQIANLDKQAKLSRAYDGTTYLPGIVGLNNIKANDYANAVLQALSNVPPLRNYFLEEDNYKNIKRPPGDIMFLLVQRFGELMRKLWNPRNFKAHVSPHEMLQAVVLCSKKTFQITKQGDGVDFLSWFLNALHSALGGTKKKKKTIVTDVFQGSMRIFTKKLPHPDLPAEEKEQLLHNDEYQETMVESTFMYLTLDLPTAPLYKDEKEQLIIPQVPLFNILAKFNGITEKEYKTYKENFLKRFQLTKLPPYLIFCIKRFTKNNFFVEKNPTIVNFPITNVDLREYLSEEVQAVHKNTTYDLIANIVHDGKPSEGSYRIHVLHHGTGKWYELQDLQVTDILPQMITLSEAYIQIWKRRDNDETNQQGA
Procedure, shortened: as §1

[5] = biological target: T4, USP4 (UniProt Q13107)
T4 sequence (whole entry): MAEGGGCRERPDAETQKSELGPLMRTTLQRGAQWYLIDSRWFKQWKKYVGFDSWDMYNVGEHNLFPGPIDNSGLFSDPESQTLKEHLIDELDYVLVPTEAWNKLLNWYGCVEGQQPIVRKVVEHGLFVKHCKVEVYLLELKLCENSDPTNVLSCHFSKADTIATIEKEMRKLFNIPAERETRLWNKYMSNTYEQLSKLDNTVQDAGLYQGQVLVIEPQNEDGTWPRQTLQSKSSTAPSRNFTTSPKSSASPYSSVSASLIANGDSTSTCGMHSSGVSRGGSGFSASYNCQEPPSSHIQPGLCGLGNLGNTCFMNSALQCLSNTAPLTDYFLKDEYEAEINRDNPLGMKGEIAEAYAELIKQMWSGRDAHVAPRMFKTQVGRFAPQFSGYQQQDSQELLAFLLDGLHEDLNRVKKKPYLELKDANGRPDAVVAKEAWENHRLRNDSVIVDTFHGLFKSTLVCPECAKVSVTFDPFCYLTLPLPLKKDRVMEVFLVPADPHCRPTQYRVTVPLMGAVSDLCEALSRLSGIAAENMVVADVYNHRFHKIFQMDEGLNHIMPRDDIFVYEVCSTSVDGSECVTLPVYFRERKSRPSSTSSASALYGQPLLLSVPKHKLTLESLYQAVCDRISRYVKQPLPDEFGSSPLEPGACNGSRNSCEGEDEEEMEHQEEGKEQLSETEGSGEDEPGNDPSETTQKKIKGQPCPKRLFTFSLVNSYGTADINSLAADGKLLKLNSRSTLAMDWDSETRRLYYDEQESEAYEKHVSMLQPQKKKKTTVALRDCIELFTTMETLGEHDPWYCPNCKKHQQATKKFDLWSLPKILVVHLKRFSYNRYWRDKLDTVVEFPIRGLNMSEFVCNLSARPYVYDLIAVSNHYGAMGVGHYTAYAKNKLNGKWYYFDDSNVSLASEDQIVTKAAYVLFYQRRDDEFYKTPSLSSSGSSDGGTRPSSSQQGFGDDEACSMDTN
Procedure, shortened: as §1

Measured: log2 ratio of Biotin-Ahx-Ub-VS probe labelling

Sequence of USP34 (Q70CQ2 whole entry, the tested form may be a part): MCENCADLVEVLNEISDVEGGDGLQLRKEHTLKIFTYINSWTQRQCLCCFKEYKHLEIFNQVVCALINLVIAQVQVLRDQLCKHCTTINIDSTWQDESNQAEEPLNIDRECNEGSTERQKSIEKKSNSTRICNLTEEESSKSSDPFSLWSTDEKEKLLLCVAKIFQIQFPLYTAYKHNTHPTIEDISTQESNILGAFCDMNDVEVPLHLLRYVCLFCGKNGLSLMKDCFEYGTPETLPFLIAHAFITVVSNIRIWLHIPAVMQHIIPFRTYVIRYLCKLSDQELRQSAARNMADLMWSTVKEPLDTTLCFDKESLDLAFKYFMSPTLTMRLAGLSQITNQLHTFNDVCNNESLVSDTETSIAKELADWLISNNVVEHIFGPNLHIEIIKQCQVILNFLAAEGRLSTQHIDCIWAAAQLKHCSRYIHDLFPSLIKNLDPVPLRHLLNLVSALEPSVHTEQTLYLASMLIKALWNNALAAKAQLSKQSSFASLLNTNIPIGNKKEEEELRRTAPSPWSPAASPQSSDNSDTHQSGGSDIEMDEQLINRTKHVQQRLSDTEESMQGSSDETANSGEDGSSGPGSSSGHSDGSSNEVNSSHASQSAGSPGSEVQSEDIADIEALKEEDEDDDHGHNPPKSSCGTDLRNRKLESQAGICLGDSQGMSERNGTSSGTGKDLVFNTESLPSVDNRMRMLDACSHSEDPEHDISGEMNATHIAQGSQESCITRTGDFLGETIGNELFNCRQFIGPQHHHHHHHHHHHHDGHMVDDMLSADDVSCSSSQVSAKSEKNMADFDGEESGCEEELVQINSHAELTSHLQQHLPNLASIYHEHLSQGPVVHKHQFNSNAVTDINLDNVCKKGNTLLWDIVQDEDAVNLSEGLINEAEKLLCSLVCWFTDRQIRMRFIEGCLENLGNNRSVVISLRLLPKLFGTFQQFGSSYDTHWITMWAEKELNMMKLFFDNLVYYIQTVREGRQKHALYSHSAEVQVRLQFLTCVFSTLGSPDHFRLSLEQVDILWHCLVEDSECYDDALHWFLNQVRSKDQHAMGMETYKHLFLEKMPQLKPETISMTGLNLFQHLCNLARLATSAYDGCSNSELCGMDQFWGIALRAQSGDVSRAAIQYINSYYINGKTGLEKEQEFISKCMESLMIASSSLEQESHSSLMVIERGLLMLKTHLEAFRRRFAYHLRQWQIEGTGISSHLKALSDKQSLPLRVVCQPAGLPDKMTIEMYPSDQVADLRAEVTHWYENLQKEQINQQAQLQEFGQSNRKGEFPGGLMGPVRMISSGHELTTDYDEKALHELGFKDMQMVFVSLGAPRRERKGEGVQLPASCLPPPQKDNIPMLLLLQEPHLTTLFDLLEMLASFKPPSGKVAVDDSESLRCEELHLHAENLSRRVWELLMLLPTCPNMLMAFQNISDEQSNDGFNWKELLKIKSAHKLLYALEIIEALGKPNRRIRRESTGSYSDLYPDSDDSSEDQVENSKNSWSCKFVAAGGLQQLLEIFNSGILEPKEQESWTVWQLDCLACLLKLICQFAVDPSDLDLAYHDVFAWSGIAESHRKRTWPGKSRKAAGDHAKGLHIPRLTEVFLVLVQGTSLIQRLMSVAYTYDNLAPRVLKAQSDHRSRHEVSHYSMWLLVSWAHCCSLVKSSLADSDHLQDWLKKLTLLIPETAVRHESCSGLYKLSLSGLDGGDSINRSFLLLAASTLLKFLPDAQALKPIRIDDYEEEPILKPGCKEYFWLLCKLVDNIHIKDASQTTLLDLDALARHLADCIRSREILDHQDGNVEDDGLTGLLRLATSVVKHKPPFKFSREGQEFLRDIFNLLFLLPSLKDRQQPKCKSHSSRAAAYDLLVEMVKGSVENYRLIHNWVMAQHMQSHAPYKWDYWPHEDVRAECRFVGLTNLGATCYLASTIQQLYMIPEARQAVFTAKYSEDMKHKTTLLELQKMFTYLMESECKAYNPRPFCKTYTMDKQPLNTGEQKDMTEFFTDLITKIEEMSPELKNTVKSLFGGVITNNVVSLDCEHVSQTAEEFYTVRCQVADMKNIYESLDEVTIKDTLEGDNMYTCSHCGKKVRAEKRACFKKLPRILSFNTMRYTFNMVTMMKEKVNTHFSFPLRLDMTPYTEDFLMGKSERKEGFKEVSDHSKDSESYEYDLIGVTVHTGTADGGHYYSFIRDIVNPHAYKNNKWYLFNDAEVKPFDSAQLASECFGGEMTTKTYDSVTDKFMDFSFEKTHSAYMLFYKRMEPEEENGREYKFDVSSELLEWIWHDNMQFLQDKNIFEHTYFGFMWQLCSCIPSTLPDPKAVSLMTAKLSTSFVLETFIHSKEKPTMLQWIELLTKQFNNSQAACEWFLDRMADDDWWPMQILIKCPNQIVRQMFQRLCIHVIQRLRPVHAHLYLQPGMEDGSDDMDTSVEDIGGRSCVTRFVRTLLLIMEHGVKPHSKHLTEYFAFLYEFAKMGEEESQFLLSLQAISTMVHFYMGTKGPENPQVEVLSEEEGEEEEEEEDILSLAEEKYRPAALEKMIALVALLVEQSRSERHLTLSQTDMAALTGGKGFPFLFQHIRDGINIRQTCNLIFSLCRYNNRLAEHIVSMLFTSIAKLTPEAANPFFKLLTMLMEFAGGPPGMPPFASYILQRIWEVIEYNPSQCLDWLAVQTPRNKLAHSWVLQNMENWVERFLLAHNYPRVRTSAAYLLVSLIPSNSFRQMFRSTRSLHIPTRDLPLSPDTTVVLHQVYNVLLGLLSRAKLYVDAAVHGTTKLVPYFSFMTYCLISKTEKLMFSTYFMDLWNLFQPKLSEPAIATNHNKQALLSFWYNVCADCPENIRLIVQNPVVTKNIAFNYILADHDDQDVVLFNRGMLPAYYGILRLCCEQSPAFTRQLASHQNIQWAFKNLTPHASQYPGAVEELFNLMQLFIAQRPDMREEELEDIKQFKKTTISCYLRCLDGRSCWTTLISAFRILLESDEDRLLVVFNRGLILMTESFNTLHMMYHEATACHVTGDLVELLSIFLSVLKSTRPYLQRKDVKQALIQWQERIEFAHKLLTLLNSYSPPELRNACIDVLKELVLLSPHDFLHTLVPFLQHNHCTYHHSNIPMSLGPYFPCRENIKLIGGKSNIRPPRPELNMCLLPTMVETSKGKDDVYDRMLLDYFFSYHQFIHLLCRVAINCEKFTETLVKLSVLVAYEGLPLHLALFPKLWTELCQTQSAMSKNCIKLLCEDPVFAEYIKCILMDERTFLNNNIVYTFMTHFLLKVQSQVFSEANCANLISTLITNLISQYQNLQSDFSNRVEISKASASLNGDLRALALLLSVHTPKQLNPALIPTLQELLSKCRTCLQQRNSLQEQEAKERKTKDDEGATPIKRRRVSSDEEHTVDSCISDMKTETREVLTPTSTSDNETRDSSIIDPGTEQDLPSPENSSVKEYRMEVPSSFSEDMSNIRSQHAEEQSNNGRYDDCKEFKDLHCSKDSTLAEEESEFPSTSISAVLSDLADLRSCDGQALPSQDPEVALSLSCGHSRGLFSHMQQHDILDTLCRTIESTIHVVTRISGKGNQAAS

O=C(CCl)Nc1ccc(N2CCCC2=O)cc1
inactive: [1] 0.0377 | [2] 0.2 | [3] 0.147 | [4] -0.106 | [5] 0.0532
